According to the OligoGym collection:

Molecular target: GAB3
Assay: pooled miR-30 sensor sort-seq; sequence = guide strand
Conditions: shRNA
Further: reference of the scale not given here.

Row | Sequence | sensor-assay potency score (higher = more potent)
1 | TTGACCAGCTATCACATCTGGT | -0.37
2 | TTTTGTGCTCTGGAGAGCCTGT | -0.572
3 | TAGTACTCCAAGACATCGGGGT | 0.697
4 | TTTCGATGTAGCTTTCTTCGTC | 0.694
5 | TTATTCTGAAATTCCTTCCGAA | 0.459
6 | TTGACCTGTGTTGACCATCAGT | -0.72
7 | TTCCACACTGCACACTCGCTGA | -0.565

Molecular target: GABBR1
Assay: as above
Conditions: shRNA

Row | Sequence | sensor-assay potency score (higher = more potent)
8 | TTTTCAAAGAGTTTCACGCGGG | -0.189
9 | TAGGTCCATCTGTCTATCCCAA | -0.913
10 | TTCAGCATGACAATCTCAGTTG | -0.723
11 | TTGAGATTCGGGGAGATCCTTC | -0.396
12 | TTCTCATCAACTATCCACTGGA | 0.124
13 | TTCTCCTTCTCCAACAGCCGGG | -0.705
14 | TAGACAAATTGCACATGCCTAC | -0.546
15 | TCTTGGTGAACATGGAACCGTA | -1.08
16 | TAGCCAATCTTCTTGTAGCTGC | -0.0319
17 | TAGTACATGAATGCAATGGAGA | -0.803
18 | TTGTGAGTGTAGACTGAGGGTA | -0.0666
19 | TAGTCCGGCAGGATGTCCCTGC | -0.16
20 | TGAGGTTCCACATCCTAGCAGC | -0.132
21 | TTGGATAGCATGTTCTTCCCAG | 0.0924
22 | TTGTTGTTGGTCGATGACCCTG | -1.05
23 | TGGATCACACTTGCTGTCGTGG | -0.99
24 | ATGGTAGCAATCTTCTTCCAGC | -1.28
25 | TAAGACTTGGAGCAGATTCGGA | -0.862
26 | TAGTTTCTCCACAAATTCCTGG | -0.496
27 | TTCTGTGACAAGGAGAGGGTGT | 0.0904
28 | TCCTTCTTTGTGAAGACCGTGT | -0.749

Molecular target: GABRA1
Assay: as above
Conditions: shRNA

Row | Sequence | sensor-assay potency score (higher = more potent)
29 | TATATATCTACAAATGACCTAG | 0.243
30 | TACATCTATTGTATATTCCATA | -0.691
31 | TTGTGAGAGAATCACTGTCATT | -1.6
32 | TCTTCTGCTACAACCACTGAGC | -0.0993
33 | TATTTATCTCTAAAACATCTGG | -0.271
34 | TCTGCTACAACCACTGAGCGTG | -0.543
35 | TTAGTGAAATAGTTTACTGTGG | -0.522
36 | TAAACAACTTCTGCTCTTGTAT | -0.033
37 | TTACACGCTCTCCCAATCCTGG | -1.04
38 | TACTGTGGCAAACTCAATCAGA | -0.32
39 | TATATCATTGGATAGCAGCTTT | -0.213
